What all share (assay): DAPPL (digital affinity profiling via proximity ligation, sequencing); 10 mM Tris-HCl pH 7.5, 50 mM NaCl, 1 mM DTT, 4% glycerol, room temperature, 30 min; GST-TFs on glutathione beads, 16-mer random dsDNA library, 0.1% formaldehyde crosslink after washing; high values mean tight binding
The target in one test is T1, FEV (Homo sapiens, UniProt Q99581 1-238).
T1 sequence: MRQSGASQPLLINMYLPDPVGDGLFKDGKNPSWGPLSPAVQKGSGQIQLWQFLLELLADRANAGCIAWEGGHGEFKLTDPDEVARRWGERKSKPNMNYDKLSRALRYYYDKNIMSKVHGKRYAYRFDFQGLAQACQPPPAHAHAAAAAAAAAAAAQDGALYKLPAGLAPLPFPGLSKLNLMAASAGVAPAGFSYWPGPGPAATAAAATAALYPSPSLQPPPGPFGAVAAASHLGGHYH
Conditions: protein: recombinant; tags: N-terminal GST; dsDNA, one strand shown. In short, it runs like this:
(§1)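 Each value of binding signal is a hexamer's read frequency for a factor divided by the same hexamer's frequency in the tag-only sample. Barcoded, bead-captured GST fusions of human transcription factors made in yeast were pooled with that sample and incubated with 200 nmole of a random double-stranded 16-mer DNA library in Tris/NaCl/DTT/glycerol buffer at room temperature for 30 min. Washing, 0.1% formaldehyde crosslinking, proximity ligation, PCR and Illumina NextSeq500 sequencing followed.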

For the next test, the target named is ETV5 (Homo sapiens, UniProt P41161 1-510). Conditions: protein: recombinant; tags: N-terminal GST; dsDNA, one strand shown. The gist of the method:
as §1

The next test deals with HSF1 (Homo sapiens, UniProt Q00613 1-529). Particulars: protein: recombinant; tags: N-terminal GST; chain copies: 3; dsDNA, one strand shown. The gist of the method: as §1
In the next test the target is T2, SPIC (Homo sapiens, UniProt Q8N5J4 1-248).
T2 sequence: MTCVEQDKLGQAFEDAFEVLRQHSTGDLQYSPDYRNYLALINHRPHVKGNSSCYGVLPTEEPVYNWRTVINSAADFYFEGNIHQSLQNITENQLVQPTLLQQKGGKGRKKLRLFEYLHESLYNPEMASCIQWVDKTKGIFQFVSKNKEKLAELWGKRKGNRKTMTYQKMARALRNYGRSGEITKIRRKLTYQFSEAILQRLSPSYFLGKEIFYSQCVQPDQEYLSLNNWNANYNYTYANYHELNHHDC
Conditions: protein: recombinant; tags: N-terminal GST; dsDNA, one strand shown. The gist of the method: as §1

The target in the next test is ELF4 (Homo sapiens, UniProt Q99607 1-663). Conditions: protein: recombinant; tags: N-terminal GST; dsDNA, one strand shown. The gist of the method:
as §1

In a further test the target is T3, ELK4 (Homo sapiens, UniProt P28324-2 1-405).
T3 sequence: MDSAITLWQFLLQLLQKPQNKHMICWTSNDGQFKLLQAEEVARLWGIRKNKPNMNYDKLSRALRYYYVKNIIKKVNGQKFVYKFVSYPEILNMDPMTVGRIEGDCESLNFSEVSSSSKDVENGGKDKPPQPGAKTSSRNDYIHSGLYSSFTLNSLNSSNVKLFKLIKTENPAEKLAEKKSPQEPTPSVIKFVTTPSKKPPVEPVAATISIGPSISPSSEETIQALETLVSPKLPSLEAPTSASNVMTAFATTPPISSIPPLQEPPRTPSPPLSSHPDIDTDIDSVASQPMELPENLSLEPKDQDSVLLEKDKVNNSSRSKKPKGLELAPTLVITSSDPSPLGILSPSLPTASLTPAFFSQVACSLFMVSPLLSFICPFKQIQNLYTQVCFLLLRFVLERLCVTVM
Conditions: protein: recombinant; tags: N-terminal GST; dsDNA, one strand shown. The gist of the method:
as §1

In another test the target is T4, ETV2 (Homo sapiens, UniProt O00321 1-342).
T4 sequence: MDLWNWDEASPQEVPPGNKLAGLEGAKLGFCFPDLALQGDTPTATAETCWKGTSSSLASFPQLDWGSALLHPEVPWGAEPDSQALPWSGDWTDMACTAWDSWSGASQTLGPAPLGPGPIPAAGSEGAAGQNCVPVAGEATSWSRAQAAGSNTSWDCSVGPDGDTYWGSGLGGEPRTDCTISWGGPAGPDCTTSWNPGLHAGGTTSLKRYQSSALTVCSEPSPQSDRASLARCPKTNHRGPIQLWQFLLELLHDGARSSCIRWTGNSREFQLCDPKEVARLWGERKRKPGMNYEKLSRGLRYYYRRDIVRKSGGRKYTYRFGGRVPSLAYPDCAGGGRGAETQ
Particulars: protein: recombinant; tags: N-terminal GST; dsDNA, one strand shown. The gist of the method: as §1

The target of a further test is T5, ELF3 (Homo sapiens, UniProt P78545 1-371).
T5 sequence: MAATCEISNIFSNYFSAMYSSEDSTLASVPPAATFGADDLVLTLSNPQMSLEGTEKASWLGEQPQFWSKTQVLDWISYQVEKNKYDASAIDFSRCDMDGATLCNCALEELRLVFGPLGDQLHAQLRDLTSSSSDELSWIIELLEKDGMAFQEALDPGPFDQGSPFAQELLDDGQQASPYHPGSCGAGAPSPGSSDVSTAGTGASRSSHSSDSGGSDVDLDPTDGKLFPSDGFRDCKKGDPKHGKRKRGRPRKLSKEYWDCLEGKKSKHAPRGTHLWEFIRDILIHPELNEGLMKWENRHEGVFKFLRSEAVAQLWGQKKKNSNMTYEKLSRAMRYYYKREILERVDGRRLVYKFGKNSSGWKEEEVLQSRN
Particulars: protein: recombinant; tags: N-terminal GST; dsDNA, one strand shown. In short, it runs like this:
as §1

For another test, the target named is CRX (Homo sapiens, UniProt O43186 1-299). Conditions: protein: recombinant; tags: N-terminal GST; dsDNA, one strand shown. The gist of the method:
as §1

The next test deals with ETV1 (Homo sapiens, UniProt P50549 1-477). Particulars: protein: recombinant; tags: N-terminal GST; dsDNA, one strand shown. The gist of the method:
as §1

The target of a further test is T6, ERF (Homo sapiens, UniProt P50548 1-548).
T6 sequence: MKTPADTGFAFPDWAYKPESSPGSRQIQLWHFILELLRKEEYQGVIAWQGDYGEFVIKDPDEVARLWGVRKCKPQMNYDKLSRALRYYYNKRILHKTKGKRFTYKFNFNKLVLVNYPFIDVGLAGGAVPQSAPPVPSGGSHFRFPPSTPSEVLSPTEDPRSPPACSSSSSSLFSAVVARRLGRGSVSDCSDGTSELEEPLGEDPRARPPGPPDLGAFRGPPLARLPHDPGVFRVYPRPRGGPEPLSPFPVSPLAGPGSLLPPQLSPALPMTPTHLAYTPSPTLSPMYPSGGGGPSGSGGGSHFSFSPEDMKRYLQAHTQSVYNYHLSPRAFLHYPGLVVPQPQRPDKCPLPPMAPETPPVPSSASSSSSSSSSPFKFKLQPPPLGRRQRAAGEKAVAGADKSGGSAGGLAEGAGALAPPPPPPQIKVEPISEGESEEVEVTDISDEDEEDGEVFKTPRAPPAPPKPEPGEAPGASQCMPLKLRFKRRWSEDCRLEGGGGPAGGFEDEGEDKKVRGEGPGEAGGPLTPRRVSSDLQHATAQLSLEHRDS
Particulars: protein: recombinant; tags: N-terminal GST; dsDNA, one strand shown. In short, it runs like this: as §1

In another test the target is T7, ETV3L (Homo sapiens, UniProt Q6ZN32 1-361).
T7 sequence: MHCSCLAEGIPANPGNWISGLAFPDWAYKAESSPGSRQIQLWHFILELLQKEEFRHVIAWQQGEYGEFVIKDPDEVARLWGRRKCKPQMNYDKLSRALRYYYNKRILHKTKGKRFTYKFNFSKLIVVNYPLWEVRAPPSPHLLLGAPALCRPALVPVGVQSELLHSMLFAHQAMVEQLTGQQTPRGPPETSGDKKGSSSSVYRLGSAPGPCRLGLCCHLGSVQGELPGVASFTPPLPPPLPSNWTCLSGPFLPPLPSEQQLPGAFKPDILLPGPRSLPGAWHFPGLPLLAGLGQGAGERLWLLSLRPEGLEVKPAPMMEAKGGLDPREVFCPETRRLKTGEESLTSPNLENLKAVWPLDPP
Particulars: protein: recombinant; tags: N-terminal GST; dsDNA, one strand shown. The gist of the method: as §1

The next test addresses T8, ETS2 (Homo sapiens, UniProt P15036 1-469).
T8 sequence: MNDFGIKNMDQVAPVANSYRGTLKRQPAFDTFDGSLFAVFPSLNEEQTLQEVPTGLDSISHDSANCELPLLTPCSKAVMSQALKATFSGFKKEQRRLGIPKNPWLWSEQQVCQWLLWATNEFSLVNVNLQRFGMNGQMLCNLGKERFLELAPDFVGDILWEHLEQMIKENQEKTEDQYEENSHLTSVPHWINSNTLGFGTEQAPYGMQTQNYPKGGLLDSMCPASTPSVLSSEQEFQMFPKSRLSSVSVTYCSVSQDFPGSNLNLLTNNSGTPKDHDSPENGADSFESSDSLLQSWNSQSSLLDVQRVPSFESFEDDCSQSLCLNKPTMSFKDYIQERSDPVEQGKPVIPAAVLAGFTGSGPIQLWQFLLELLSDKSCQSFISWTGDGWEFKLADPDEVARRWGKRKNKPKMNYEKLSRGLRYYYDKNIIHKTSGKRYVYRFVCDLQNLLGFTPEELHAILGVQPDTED
Particulars: protein: recombinant; tags: N-terminal GST; dsDNA, one strand shown. The gist of the method: as §1

The next test deals with T9, SPDEF (Homo sapiens, UniProt O95238 1-335).
T9 sequence: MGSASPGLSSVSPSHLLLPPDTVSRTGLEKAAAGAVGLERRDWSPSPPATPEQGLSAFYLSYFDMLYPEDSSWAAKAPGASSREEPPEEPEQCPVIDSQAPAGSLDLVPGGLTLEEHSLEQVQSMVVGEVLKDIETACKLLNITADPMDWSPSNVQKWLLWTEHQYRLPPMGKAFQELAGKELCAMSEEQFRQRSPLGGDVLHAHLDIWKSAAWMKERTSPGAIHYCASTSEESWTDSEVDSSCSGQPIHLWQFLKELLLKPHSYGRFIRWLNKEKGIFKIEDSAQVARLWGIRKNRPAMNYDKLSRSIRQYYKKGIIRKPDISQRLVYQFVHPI
Conditions: protein: recombinant; tags: N-terminal GST; dsDNA, one strand shown. The gist of the method:
as §1

The target in another test is T10, ETV7 (Homo sapiens, UniProt Q9Y603 1-341).
T10 sequence: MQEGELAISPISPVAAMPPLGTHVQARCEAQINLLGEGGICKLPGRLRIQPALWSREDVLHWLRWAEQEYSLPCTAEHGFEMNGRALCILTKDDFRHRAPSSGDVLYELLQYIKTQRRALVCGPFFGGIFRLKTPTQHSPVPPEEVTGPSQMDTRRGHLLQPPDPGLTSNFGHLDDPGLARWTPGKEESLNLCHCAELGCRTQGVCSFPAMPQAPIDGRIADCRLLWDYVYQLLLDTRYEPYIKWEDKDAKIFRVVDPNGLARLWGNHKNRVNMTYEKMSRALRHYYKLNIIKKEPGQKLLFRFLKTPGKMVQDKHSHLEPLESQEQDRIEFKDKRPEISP
Particulars: protein: recombinant; tags: N-terminal GST; dsDNA, one strand shown. In short, it runs like this: as §1

The target of a further test is T11, ELF5 (Homo sapiens, UniProt Q9UKW6-2 1-255).
T11 sequence: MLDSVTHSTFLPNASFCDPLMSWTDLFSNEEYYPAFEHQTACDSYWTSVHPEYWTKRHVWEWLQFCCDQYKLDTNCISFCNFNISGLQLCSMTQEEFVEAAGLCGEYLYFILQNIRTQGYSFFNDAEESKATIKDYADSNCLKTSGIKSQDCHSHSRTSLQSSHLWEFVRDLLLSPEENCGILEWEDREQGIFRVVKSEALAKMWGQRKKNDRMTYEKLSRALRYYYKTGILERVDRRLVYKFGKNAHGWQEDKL
Particulars: protein: recombinant; tags: N-terminal GST; dsDNA, one strand shown. The gist of the method:
as §1

For the next test, the target named is T12, ETV3 (Homo sapiens, UniProt P41162-2 1-143).
T12 sequence: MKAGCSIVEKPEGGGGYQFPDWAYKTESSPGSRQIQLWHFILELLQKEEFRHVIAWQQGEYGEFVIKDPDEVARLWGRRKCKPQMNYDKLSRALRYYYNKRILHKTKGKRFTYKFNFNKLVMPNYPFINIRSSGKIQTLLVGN
Particulars: protein: recombinant; tags: N-terminal GST; dsDNA, one strand shown. In short, it runs like this:
as §1

A further test addresses ETV6 (Homo sapiens, UniProt P41212 1-452). Conditions: protein: recombinant; tags: N-terminal GST; dsDNA, one strand shown. The gist of the method:
as §1

ETV6, sequence (P41212 whole entry): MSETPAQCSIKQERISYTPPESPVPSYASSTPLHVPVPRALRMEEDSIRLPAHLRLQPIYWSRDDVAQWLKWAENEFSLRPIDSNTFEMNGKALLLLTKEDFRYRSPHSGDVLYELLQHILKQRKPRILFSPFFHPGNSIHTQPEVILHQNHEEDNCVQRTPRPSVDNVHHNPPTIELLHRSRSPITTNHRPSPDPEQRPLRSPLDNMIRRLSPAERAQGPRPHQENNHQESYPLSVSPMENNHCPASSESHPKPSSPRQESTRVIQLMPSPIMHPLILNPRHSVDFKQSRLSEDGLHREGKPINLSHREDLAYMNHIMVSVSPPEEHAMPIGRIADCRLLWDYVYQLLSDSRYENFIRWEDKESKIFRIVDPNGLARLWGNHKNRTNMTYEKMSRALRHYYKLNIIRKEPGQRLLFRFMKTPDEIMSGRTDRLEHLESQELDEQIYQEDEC
ELF4, sequence (Q99607 whole entry): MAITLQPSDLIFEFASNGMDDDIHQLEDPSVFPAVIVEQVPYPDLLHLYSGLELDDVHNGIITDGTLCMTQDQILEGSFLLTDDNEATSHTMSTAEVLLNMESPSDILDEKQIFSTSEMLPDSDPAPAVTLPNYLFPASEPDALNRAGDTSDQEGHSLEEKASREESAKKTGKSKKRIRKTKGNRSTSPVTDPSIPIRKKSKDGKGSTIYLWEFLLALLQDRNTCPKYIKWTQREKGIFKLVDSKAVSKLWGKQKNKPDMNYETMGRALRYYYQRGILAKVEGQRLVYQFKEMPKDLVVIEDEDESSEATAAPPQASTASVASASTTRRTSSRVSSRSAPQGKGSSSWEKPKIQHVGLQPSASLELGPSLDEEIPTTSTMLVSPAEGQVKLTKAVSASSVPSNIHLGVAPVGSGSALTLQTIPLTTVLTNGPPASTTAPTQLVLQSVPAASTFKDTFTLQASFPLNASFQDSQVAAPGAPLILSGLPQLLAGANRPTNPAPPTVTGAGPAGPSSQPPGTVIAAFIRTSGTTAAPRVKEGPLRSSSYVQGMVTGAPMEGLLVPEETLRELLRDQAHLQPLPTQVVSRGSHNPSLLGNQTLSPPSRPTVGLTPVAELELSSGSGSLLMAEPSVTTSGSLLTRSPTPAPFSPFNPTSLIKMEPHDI
CRX, sequence (O43186 whole entry): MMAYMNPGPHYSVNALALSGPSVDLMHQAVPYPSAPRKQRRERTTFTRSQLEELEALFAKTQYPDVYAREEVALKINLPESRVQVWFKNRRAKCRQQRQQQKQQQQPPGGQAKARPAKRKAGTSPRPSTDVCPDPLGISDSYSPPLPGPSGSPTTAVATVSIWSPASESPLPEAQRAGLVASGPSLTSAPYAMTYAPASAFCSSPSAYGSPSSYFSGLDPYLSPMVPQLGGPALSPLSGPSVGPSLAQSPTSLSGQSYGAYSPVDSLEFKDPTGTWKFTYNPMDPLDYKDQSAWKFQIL
ETV1, sequence (P50549 whole entry): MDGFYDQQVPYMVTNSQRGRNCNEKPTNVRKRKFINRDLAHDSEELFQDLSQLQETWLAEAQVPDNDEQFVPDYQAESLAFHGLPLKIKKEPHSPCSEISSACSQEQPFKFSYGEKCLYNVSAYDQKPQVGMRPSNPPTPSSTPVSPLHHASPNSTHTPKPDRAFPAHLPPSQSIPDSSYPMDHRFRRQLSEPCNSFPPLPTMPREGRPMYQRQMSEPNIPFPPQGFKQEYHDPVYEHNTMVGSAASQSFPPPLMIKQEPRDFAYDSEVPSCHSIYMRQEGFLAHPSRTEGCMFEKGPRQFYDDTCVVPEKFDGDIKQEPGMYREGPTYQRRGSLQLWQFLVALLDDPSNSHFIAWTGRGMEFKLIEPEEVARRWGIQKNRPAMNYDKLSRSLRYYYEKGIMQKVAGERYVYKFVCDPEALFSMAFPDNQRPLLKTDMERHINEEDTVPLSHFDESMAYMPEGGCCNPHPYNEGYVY
HSF1, sequence (Q00613 whole entry): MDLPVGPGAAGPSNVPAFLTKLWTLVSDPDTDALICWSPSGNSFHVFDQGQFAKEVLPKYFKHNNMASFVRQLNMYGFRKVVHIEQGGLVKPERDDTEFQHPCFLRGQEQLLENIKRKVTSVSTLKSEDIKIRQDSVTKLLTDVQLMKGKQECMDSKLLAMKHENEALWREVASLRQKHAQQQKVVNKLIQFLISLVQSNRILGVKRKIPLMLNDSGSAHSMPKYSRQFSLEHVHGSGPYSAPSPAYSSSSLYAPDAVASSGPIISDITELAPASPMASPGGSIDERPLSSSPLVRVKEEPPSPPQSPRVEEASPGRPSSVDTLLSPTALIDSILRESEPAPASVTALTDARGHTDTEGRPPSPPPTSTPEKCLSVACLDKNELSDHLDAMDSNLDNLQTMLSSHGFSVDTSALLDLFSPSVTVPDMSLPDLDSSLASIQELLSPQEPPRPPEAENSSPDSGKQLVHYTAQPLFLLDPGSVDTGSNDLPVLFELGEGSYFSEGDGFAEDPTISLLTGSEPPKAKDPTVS
ETV5, sequence (P41161 whole entry): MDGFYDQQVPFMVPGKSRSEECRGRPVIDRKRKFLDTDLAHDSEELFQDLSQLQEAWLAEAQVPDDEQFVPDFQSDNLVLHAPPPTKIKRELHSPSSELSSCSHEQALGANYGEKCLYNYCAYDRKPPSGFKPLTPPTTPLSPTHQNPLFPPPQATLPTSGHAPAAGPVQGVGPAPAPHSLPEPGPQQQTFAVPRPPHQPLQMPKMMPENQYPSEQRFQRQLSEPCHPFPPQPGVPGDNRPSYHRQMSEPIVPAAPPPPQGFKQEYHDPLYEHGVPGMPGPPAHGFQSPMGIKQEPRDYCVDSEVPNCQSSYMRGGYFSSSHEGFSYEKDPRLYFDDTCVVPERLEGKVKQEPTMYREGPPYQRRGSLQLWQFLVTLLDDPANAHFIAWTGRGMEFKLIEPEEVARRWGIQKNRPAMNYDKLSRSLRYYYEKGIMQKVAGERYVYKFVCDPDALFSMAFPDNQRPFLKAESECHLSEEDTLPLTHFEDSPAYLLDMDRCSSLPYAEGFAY

With ACTATC, the binding signal with FEV was 1.13 fold enrichment (6-mer frequency, TF over GST control); with ETV5 it was 1.13 fold enrichment (6-mer frequency, TF over GST control); with HSF1, 1.13 fold enrichment (6-mer frequency, TF over GST control); with SPIC it was 1.19 fold enrichment (6-mer frequency, TF over GST control); with ELF4, 1.24 fold enrichment (6-mer frequency, TF over GST control); with ELK4, 1.2 fold enrichment (6-mer frequency, TF over GST control). Also, the binding signal with ETV2 is 1.32 fold enrichment (6-mer frequency, TF over GST control); with ELF3, 1.22 fold enrichment (6-mer frequency, TF over GST control); with CRX, 1.15 fold enrichment (6-mer frequency, TF over GST control); with ETV1 it was 1.15 fold enrichment (6-mer frequency, TF over GST control); with ERF, 1.21 fold enrichment (6-mer frequency, TF over GST control); in the test with ETV3L it was 1.15 fold enrichment (6-mer frequency, TF over GST control). For the same sequence, the binding signal with ETS2 is 1.19 fold enrichment (6-mer frequency, TF over GST control); with SPDEF it was 1.18 fold enrichment (6-mer frequency, TF over GST control); with ETV7, 1.19 fold enrichment (6-mer frequency, TF over GST control); in the test with ELF5, 1.13 fold enrichment (6-mer frequency, TF over GST control); with ETV3, 1.13 fold enrichment (6-mer frequency, TF over GST control); with ETV6, 1.1 fold enrichment (6-mer frequency, TF over GST control).

These data come from publication PMC7862700, “An all-to-all approach to the identification of sequence-specific readers for epigenetic DNA modifications on cytosine”.
